Experimental findings from PubChem BioAssay (Tox21) are described below.

Results filed as inconclusive are left out. Entries that show only a call come without a potency. Calls of active or inactive are those of the source. Calls come from the whole dose curve; as a rule, active = well fitted cell-killing curve with a large enough effect in the repeat runs; inconclusive = weak or mixed curves, or effect the other way; inactive = flat fitted curve, though single readings scatter.

The test is described as follows: qHTS assay to identify small molecule antagonists of the constitutive androstane receptor (CAR) signaling pathway - cell viability counter screen (AID 1224837). Note: nearly all actives have a fitted effect of over 45% in size. As to conditions: HepG2-CYP2B6-hCAR viability, CellTiter-Fluor, 23 h, co-treated with 50 nM CITCO; series mostly up to 92.4 µM. The text has this: National Center for Advancing Translational Sciences [NCATS]
NIH Chemical Genomics Center [NCGC]
U.S. Environmental Protection Agency [EPA]
National Institutes of Environmental Health Sciences [NIEHS]
National Toxicology Program [NTP]
U.S. Food and Drug Administration [FDA]
The constitutive androstane receptor (CAR) is a nuclear receptor which regulates multiple drug metabolizing enzymes (DMEs) and transporters. Activating CAR will generally increase the transcription and subsequent translation of CYP2B6 and CYP3A4. These two DMEs represent about 50% of the drug metabolizing potential in the body. When CAR is deactivated, the metabolizing potential in the body will decrease, subsequently increasing the toxicity in the body or lowering the therapeutic potential of a pro-drug. Recently, there have also been studies performed indicating CARs role in energy metabolism and cancer therapy. Therefore, inhibiting CARs activity could have a potential effect on diabetes and cancer. Identifying environmental toxins and compounds which modulate CAR, through the use of the Tox21 10K compound collection, will be an important step in determining the toxicity and potential therapeutic effects these factors will have on the human body. To differentiate true CAR antagonists from cytotoxic substances, the assay is multiplexed with a cell viability assay.
Tox21 Assay Protocol Summary:
A double-stable (hCAR and CYP2B6-2.2kb) transfected cell line, derived from human hepatoma (HepG2) cells, was utilized for the duration of the quantitative high-throughput screens. The HepG2-CYP2B6-hCAR cells were dispensed at 2500 cells/4 uL/well in 1536-well white solid bottom plates using a Multidrop Combi. After the assay plates were incubated at 37 C/5% CO2 for 4 hrs, 23 nL of compounds at 15 concentrations (from 5-48 columns) or positive control (from 1 to 4 columns) were transferred to the assay plates using a Pintool station. One uL of CITCO (final concentration = 50 nM) was added, using a Flying Reagent Dispenser, inside each well. After a 23 hr incubation period at 37 C/5% CO2, 1 uL of CellTiter-Fluor reagent was added into each well of the assay plates using a Flying Reagent Dispenser. The fluorescence intensity in the plates was then measured using a ViewLux plate reader.
As to `O=[N+]([O-])c1ccc(Oc2ccc(Cl)cc2Cl)cc1`, the Potency entry was “inactive”. Turning to `CN(C)N=O`, the Potency result was “inactive”. To `CC(C)(C)OOC(=O)c1ccccc1` belongs “inactive”.

As for `O=[N+]([O-])c1ccccc1`, the Potency entry was “inactive”. Consider `CCCN(CCC)N=O`, for which the Potency result is “inactive”.

On to `COCCl`, for which the Potency entry is “inactive”. For `CC(C)C1(C)N=C(c2nc3ccccc3cc2C(=O)O)NC1=O` (stereo not given), the Potency entry was “inactive”. As to `CCC12COCN1COC2`, the Potency result is “inactive”. Take `CCC(C)(CC)c1cc(NC(=O)c2c(OC)cccc2OC)on1`: the Potency entry is “inactive”. In the case of `BrCCBr`, the Potency result was “inactive”. To `O=c1ccc(=O)[nH][nH]1` belongs “inactive”.

On to `O=Cc1cccc(Oc2ccccc2)c1`, for which the Potency result is “inactive”. For `OCCN(CCO)CCO`, the Potency entry is “inactive”. As to `CN(C)[C@@H]1C(=O)C(C(N)=O)=C(O)[C@@]2(O)C(=O)C3=C(O)c4c(O)cccc4[C@@](C)(O)[C@H]3C[C@@H]12`, the Potency result was “inactive”. `C1CC2OC2CC1C1CO1` (stereo not given): the Potency entry was “inactive”.

In the case of `O=NN1CCCCCCC1`, the Potency entry is “inactive”. Consider `CCOP(OCC)OCC`, for which the Potency result is “inactive”. `CCNc1nc(NC(C)C)nc(SC)n1`: the Potency result was “inactive”.

On to `Nc1ccc(Oc2ccc(N)cc2)cc1`, for which the Potency entry is “inactive”. For `C=CCO`, the Potency result is “inactive”. For `Cc1[nH]c(=O)n(C(C)(C)C)c(=O)c1Cl`, the Potency result was “inactive”.

Regarding `C#CC(C)(C)NC(=O)c1cc(Cl)cc(Cl)c1`, the Potency entry is “inactive”.

Take `CCN(CC)CCO`: the Potency result was “inactive”. As for `Nc1ccc(Br)cc1`, the Potency result was “inactive”. As for `CC(NC(C)(C)C)C(=O)c1cccc(Cl)c1` (stereo not given), the Potency entry was “inactive”.

As for `CON(C)C(=O)Nc1ccc(Cl)c(Cl)c1`, the Potency result was “inactive”. To `Cn1cc(-c2ccccc2)c(=O)c(-c2cccc(C(F)(F)F)c2)c1` belongs “inactive”; to `CCOP(=S)(OCC)SCCSCC`, “inactive”; to `ClCc1cccnc1`, “inactive”. In the case of `CC(=O)C=C(C)C`, the Potency entry is “inactive”. Next, `C=CC(N)=O`: “inactive”. For the compound `C1CN2CCN1CC2`, the Potency entry is “inactive”. Next, `CC(Br)C(=O)O` (stereo not given): “inactive”; `CCNc1nc(NC(C)(C)C)nc(SC)n1`: “inactive”. Take `Cc1ccc(N)cc1N`: the Potency result was “inactive”. Next, `ClCCBr`: “inactive”; `[N-]=[N+]=[N-]`: “inactive”; `CC(C)(Cl)Cl`: “inactive”. Next, `CC1C=[C-]C=C1.[C-]#[O+].[C-]#[O+].[C-]#[O+].[Mn]`: “inactive”. For `Nc1c(Cl)c(Cl)nc(C(=O)O)c1Cl`, the Potency result was “inactive”.
